Measured values: the supplement of paper PMC10338343
± gives the standard deviation.

Columns and labels:
[1] = test system: MILI (PIWIL2) piRISC loaded with L1MC piRNA (26 nt); assay: pre-steady-state target cleavage rate (min^-1); guide: L1MC piRNA 5'p-UAACUAAAUACUAUGCAAGCUGUAGG; higher = faster piRNA-guided slicing of the target
How it was run: (§1)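 Sequencing of uncleaved targets, normalised to depth and to weakly complementary targets, was the readout of this Cleave-'n-Seq assay. A transcribed, DNA-blocked target RNA library (0.1 nM) was mixed with 1 nM active affinity-purified piRISC carrying one synthetic guide, with or without 500 nM GTSF1 partner protein, in HEPES–potassium acetate buffer at 33 °C for 0–8 or 0–960 min. Three trials were pooled, k3 was capped at 0.0001 min^-1, and a burst-and-steady-state fit gave the pre-steady-state cleavage rate.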

[2] = test system: EfPiwi piRISC loaded with L1MC piRNA (26 nt); assay: pre-steady-state target cleavage rate (min^-1); auxiliary factor: 500 nM Ephydatia muelleri Gtsf1; guide: L1MC piRNA 5'p-UAACUAAAUACUAUGCAAGCUGUAGG; MIWI and MILI are mouse PIWI proteins and EfPiwi is from a freshwater sponge; tags in brackets are library labels; higher = faster piRNA-guided slicing of the target
How it was run: as §1

[3] = auxiliary factor: 500 nM mouse GTSF1
[4] = auxiliary factor: none (no GTSF1)

Sequence	pre-steady-state target cleavage rate [1, 3]	pre-steady-state target cleavage rate [2]	pre-steady-state target cleavage rate [1, 4]
UCCUCCUACAGCUUGCAUAGAAUUUAGAAA	0.0449 ± 0.015	0.00385 ± 0.0019	
UCCUCCUACAGCUUCGAUAGUAUUUAGUAA	0.217 ± 0.02	0.00413 ± 0.0021	
UCCUGGAACAGCUUGCAUACUAUUUAGAUA	0.013 ± 0.0053	0.00312 ± 0.0022	
UCCUGCUACACCUUGCAUAGUAUUUAGAUA	0.112 ± 0.032	0.00254 ± 0.0016	
UCCUGCUACAGCUUGCAUAGUAUUAUGUUA	0.231 ± 0.047	0.00406 ± 0.002	
UCCUGGAACACCAUGCAUAGUAUUUAGUUA	0.163 ± 0.018	0.00616 ± 0.0041	
UCCUGGAUCAGCAUGCAUAGUAUUUACAAA	0.0991 ± 0.019	0.00615 ± 0.0038	
UCCUGGUUGUGCUUGCAUAGUAUUUAGAAA	0.0381 ± 0.013	0.00415 ± 0.0022	
UCCUGGAUGUCGAACGUUAGUAUUUUCAAA [g6:g13:cont:t1A]		< 0.0001	< 0.0001
UCCUCCUACAGCUUGGUUAGUAUUUAGAAA	0.081 ± 0.016	0.00231 ± 0.0022	
UCCUGGAACAGCUUGCAUAGUAUUAAGAAA	0.154 ± 0.045	0.00313 ± 0.0019	
UCCUGGAUGAGCUUGCUUAGUAUUUAGAUA	0.128 ± 0.02	0.00382 ± 0.0029	
UCCUGGAACAGCUUGCAUAGUUAUUAGUUA	0.0369 ± 0.0099	0.00251 ± 0.0017	
UCCUGCUAGAGCUUGCAUAGUAUUUACAAA	0.146 ± 0.039	0.00266 ± 0.0021	
UCCUGGAUCAGCUUGCAUAGUAUAUAGUAA	0.189 ± 0.019	0.00291 ± 0.0023	
UCCUCCUACAGCUUGCAAAGUAUUAAGUUA	0.0872 ± 0.014	0.00696 ± 0.0033	
UCCUGGUACAGCUUGCAUAGUAAUUACAAA	0.021 ± 0.0095	0.00331 ± 0.0026	
UCCUGCUACAGGUUGCAUAGAAUUUAGUUA	0.0387 ± 0.0083	0.00649 ± 0.0018	
UCCUGCUACUGCUUGCAUAGUAUUUAGAUA	0.0911 ± 0.022	0.00383 ± 0.0018	
UCCUCCUACAGCUUGCAUACUAUUUAGAUA	0.0353 ± 0.01	0.00315 ± 0.0027	
UCCUCCUACAGCUUGCAUAGUAUUAACAAA	0.11 ± 0.023	0.00454 ± 0.0033	

Sequence	pre-steady-state target cleavage rate [1, 3]	pre-steady-state target cleavage rate [2]	pre-steady-state target cleavage rate [1, 4]
UCCUGGAACAGCUUGCAUAGUAUUUUGUUA	0.154 ± 0.029	0.00368 ± 0.0018	
UCCUGGAACAGCUUGCAUACUAUUUAGUAA	0.0934 ± 0.025	0.00398 ± 0.0022	
UCCUGGUACAGCUUGCAUAGUAAUUAGAUA		0.00477 ± 0.0031	0.00338 ± 0.0033
UCCUCCUACAGCUUGCAUAGUUUUUAGAUA	0.0768 ± 0.022	0.00341 ± 0.0022	
UCCUCCUACAGCUUGCAUAGUUAAUAGUAA	0.0122 ± 0.0056	0.00511 ± 0.003	
UCCUGCUACAGCUUGCAUAGUAUUUAGUGUA	0.244 ± 0.048	0.00597 ± 0.0021	
UCCUCCUACAGCUUGCAUAGUAUUUACAUA	0.177 ± 0.041	0.00441 ± 0.0028	
UCCUGCUACAGCUUGCAUAGUAUAAAGAAA	0.0621 ± 0.021	0.00337 ± 0.0023	
UCCUGGAUGUGCUUGCAUAGUAUUUAGCUUA	0.113 ± 0.028	0.00517 ± 0.003	
UCCUGGUACAGCUUGCAUAGUAUUGAGUUA	0.155 ± 0.032	0.00418 ± 0.0024	
UCCUGGAUGUCGAACCAUAGUAUUUAGGUA		< 0.0001	< 0.0001
UCCUGGUACAGCUUGCAUAGUAUUAUCUAA	0.0327 ± 0.012	0.00312 ± 0.0027	
UCCUCCUACUCCUUGCAUAGUAUUUAGAAA	0.0907 ± 0.021	0.00457 ± 0.0022	
UCCUGGAACAGCUAGCAUACUAUUUAGUUA	0.0692 ± 0.011	0.0045 ± 0.0019	
UCCUGGAACAGCUAUGCAUAGUAUUUAGUUA	0.21 ± 0.018	0.0102 ± 0.0029	
UCCUGGAUCAGCUUGCAUAGUAAUUACUUA	0.0264 ± 0.0065	0.00233 ± 0.0022	
UCCUCCUACAGCUUGCAUAGUAUAUAGAUA	0.0715 ± 0.018	0.0051 ± 0.0025	
UCCUGCUACAGCUUGCGAUAGUAUUUAGUUA	0.0073 ± 0.0045	0.00987 ± 0.0026	
UCCUGGAUGUCGAAGGAAAGUAUUUAGUUA		< 0.0001	< 0.0001
UCCUGGAUGACCUAGCAUAGUAUUUAGUUA	0.0953 ± 0.022	0.0121 ± 0.0072	
UCCUGGAACAGCUUGCAUAGUAUUUAUGUUA	0.127 ± 0.018	0.0035 ± 0.002	

Sequence	pre-steady-state target cleavage rate [1, 3]	pre-steady-state target cleavage rate [2]	pre-steady-state target cleavage rate [1, 4]
UCCUGCUACAGCUUGCAUAGUAUUUACAUA	0.157 ± 0.041	0.0023 ± 0.0023	
UCCUGCUACUGCUUGCAUAGUAUUUACAAA	0.0206 ± 0.0071	0.00262 ± 0.0024	
UCCUGGAUGUCCAUUGCAUAGUAUUUAGUUA	0.127 ± 0.032	0.00326 ± 0.0022	
UCCUGGAUGAGCUUGCAUAGUAUUAAGAUA	0.00532 ± 0.0045	0.00505 ± 0.003	
UCCUGCUACAGCUUGCUUAGAAUUUAGUUA	0.0543 ± 0.011	0.00357 ± 0.0018	
UCCUGGAUCACCUUGCAUAGUAUUUAGAUA	0.111 ± 0.025	0.00551 ± 0.005	
UCCUGGUACAGCUUGCAUAGUAUUUUCUUA	0.0368 ± 0.016	0.00532 ± 0.0034	
UCCUGGAACAGCUUGCAUAGUAUAUAGAAA	0.0917 ± 0.026	0.00685 ± 0.0044	
UCCUCCUACAGCUUGCAUAGUUUUUAGAAA	0.0703 ± 0.019	0.00527 ± 0.0024	
UCCUCCUACAGCAAGCAUAGUAUUUAGUAA	0.238 ± 0.02	0.00371 ± 0.0026	
UCCUGGUACAGCUUGCAUAGUAAAUAGUUA	0.238 ± 0.038	0.00642 ± 0.0025	
UCCUGCUACAGCUUGCAUAGUAUUAACAAA	0.0401 ± 0.011	0.00321 ± 0.0023	
UCCUGGAUGUCCUUGCAUAGUAUUUAGGUUA	0.0768 ± 0.019	0.00393 ± 0.0033	
UCCUCCUACAGCUUGCAUAGUUUAUAGUUA	0.0469 ± 0.011	0.00613 ± 0.0033	
UCCUCCUACAGCUUGCAUAGUAUUUAGAUUA	0.122 ± 0.022	0.0103 ± 0.0044	
UCCUGGAACAGCUUGCAUAGCAUUUAGUUA	0.0886 ± 0.013	0.00399 ± 0.0015	
UCCUGCUAGUGCUUGCAUAGUAUUUAGUAA		0.00297 ± 0.0015	
UCCUGCUACAGCUUGGAUAGUAUUUAGUUA		0.017 ± 0.0041	
UCCUGGAUGUCGAACGAUAGUAUUUAGUUA		< 0.0001	
